# High-throughput results as filed in PubChem.
# DT40 TDP1 CPT: growth inhibition of DT40 Tdp1-/-;hTDP1 cells with camptothecin (screen for TDP1 inhibitors) | 420,000 tested, 12% active | Potency, µM (top dose mostly 46.2 µM), without a hit: at the highest dose activity change, negative = growth inhibition, hits mostly inhibitors | chicken DT40 Tdp1-/-;hTDP1 cells + 20 nM CPT, ATP luminescence, 48 h; note: % is set by controls: 0 for no effect and ±100 for the full control effect; nearly all actives have a fitted effect of over 55% in size
#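 Chicken DT40 Tdp1-/- cells complemented with human TDP1, 400 cells/well, exposed to compounds plus 20 nM camptothecin for at least 48 h at 37 C; viability read as ATP content by CellTiter-Glo luminescence.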
# HT1080NT lethal: kills 2HG-producing HT-1080-NT fibrosarcoma cells | 360,000 tested, 1.6% active | HT-1080-NT fibrosarcoma viability, CellTiter-Glo ATP luminescence, 48 h | Potency, µM (highest dose often 46.1 µM), inactives show top-dose activity, negative = less viability, usual class: cytotoxic;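 note: NT is the 2HG producing partner of a matched IDH1 knockdown line; 0% = DMSO-treated cells and -100% = media-only wells without cells; nearly all actives have a fitted effect of over 55% in size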
#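 750 cells/well, RPMI + 5% FBS; 2 h settle, compound pin-transfer, 48 h at 37 degrees C. CellTiter-Glo 10 min RT, luminescence. Normalized to DMSO and media-only wells.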
# DT40 TDP1 no CPT: qHTS for Inhibitors of human tyrosyl-DNA phosphodiesterase 1 (TDP1): qHTS in cells in absence of CPT | DT40 Tdp1-/- hTDP1 cells, no CPT, ATP luminescence, 48 h | Potency, µM (doses to about 46.2 µM), for the others: top-dose activity change, negative = growth inhibition, most hits filed as inhibitors | 420,000 tested, 15% active | AID 686978, 2013; note: % is set by controls: 0 for no effect and ±100 for the full control effect; nearly all actives have a fitted effect of over 55% in size
#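 Camptothecin absent (DMSO only). Human TDP1-complemented DT40 knockout cells, 400 cells/well, 37 °C for minimum 48 hr; ATP measured via CellTiter-Glo, 30 min dark incubation, luminescence.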
# TGFb inhibitor: inhibitors of TGF-b signaling | HepG2 CAGA-GFP TGF-b/SMAD3 reporter, GFP fluorescence, 18 h; TGF-beta stimulated, 500 pg/mL final | Potency, µM (highest dose often 46.1 µM), without a hit: at the top dose activity, negative = inhibition, hits mostly inhibitors | 410,000 tested, 1.2% active; note: % is set by controls: 0 for no effect and ±100 for the full control effect; nearly all actives have a fitted effect of over 65% in size
#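 Inhibition of TGF-beta-driven CAGA-GFP reporter expression in HEPG2 cells is measured by cellular GFP fluorescence after 18 h stimulation with 500 pg/mL recombinant TGF-beta in 1% FBS medium at 37 degrees C.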
# HT1080 IDH1KD tx: kills HT-1080 cells with IDH1 knockdown. 360,000 tested, 2% active. Potency, µM (top dose mostly 46.1 µM), inactives show top-dose activity, negative = toxicity, usual class: cytotoxic. HT-1080 IDH1 knockdown viability, ATP luminescence, 48 h;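 note: 0% = DMSO wells and -100% = cell-free medium wells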
#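 Using the IDH1-knockdown HT-1080 line run in the same batch and compound series as the NT line, viability after 48 h at 37 °C was determined by CellTiter-Glo luminescence and expressed as % activity.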
# HepG2 tox: HepG2 cytotoxicity, counter-screen for TGF-b inhibitors | HepG2 CAGA-GFP viability, ATP luminescence, 18 h | Potency, µM (series often up to 46.1 µM), for inactives: top-dose activity change, negative = cytotoxicity, hits mostly cytotoxic | 410,000 tested, 0.76% active
#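 HepG2 CAGA-GFP cells (1000/well, DMEM with 1% FBS) received compound, then TGF-beta at 500 pg/mL final, and were incubated 18 hours at 37 degrees C. Viability was read by CellTiter-Glo luminescence. Media-only wells were set as complete cell-killing and DMSO as no toxicity.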
# Active calls of the source: *; u = inconclusive; x = no result shown; ! = not confirmed by another sample; [ ] = remark or other dose. An excerpt weighted towards active compounds, which were near 17% of everything screened. Calls come from the whole dose curve; as a rule, active = well fitted curve in the direction sought with a large enough effect; inconclusive = small, poorly fitted or top-dose-only effect, or another doubt; inactive = no such curve, though single readings can be large; an effect the other way counts as inactive or inconclusive. Potency is the fitted concentration of half-maximal effect.
SMILES,DT40 TDP1 CPT,HT1080NT lethal,DT40 TDP1 no CPT,TGFb inhibitor,HT1080 IDH1KD tx,HepG2 tox
COc1ccc(CC(=O)NNC(=O)c2cc(C)oc2C)cc1OC,-7%,-1%,3%,6%,2%,0%
COc1cccc(NC(=O)Nc2ccc3nc(N4CCN(C)CC4)cc(C)c3c2)c1,u,x,15µM*,u,x,-95%
Cc1cccc(COC(=O)C(Cc2ccccc2)NC(N)=O)c1 (configuration not stated),u,-1%,u,-20%,0%,5%
COC(=O)c1ccccc1-c1cc(C)cc2c1OC(CNC(=O)c1occc1C)C2 (configuration not stated),16µM*,x,12µM*,x,x,x
CCn1cc(-c2cc(C(=O)O)c3ccccc3n2)cn1,9.2µM*,-31%,u,1%,u,-60%
Cc1ccc(-n2nc(C)c3c(C(=O)NCc4ccccc4)cc(C4CC4)nc32)cc1,-18%,x,-21%,16%,x,21%
OC(COc1ccc(Cl)cc1)CN1CCN(c2ccccc2)CC1 (configuration not stated),-29%,-7%,-21%,-12%,-10%,-29%
CCCCCCCC[n+]1c(C)n(-c2ccccc2)c2ccc(NC(C)=O)cc21,0.41µM*,-17%,0.82µM*,u,-30%,8%
COc1cccc(/C=N/NC(=O)c2ccc(OCc3cccc(Br)c3)cc2)c1,u,-17%,u,6%,u,-38%
Cc1ccc(CCNC(=O)C2CC(c3cc(C(F)(F)F)cc(C(F)(F)F)c3)=NO2)cc1 (configuration not stated),u,15%,u,10%,18%,7%
Cc1cc(CN(C)Cc2ccc(OCC(O)CN(C)Cc3ccccc3)cc2)on1 (configuration not stated),-22%,-26%,u,-3%,-2%,-20%
COc1ccccc1NC(=O)Nc1nnc(C(C)C)s1,-4%,2%,-19%,-14%,4%,-25%
CC(C)c1ccc(CNc2cc(N3CCCC3)ccc2[N+](=O)[O-])cc1,18µM*,u,u,2%,-23%,-4%
CCOC(=O)CNc1nc(C#N)nc(N2CCOCC2)n1,13µM*!,-7%,u,-8%,-16%,-1%
COc1cc(-c2ccc(C(F)(F)F)cn2)cc2c1OCCN(S(=O)(=O)C[C@]13CC[C@H](CC1=O)C3(C)C)C2,-8%[9.04 µM],x,-25%,x,x,x
O=C1c2ccc(Cl)cc2S(=O)(=O)c2cccc(C(=O)N3CCC(Cc4ccccc4)CC3)c21,u,u,23µM*,u,u,-5%
OC(c1ccc(F)c(F)c1)c1ncc(-c2ccc(Cl)cc2)[nH]1 (configuration not stated),u,u,u,-6%,u,-20%
O=C(c1cccc([N+](=O)[O-])c1)N1CCN(c2ncccn2)CC1,2%,0%,-7%,-5%,0%,-4%
CC(C)N1C(=O)S/C(=C/c2ccc(Sc3nc4ccccc4[nH]3)o2)C1=O,15µM*,-4%,10µM*,20µM*,u,-19%
CNc1ncnc2c1ncn2[C@H]1CN(Cc2ccc3c(c2)OCO3)C[C@@H](CO)O1,12µM*,5%,u,-8%,0%,2%
C[C@H](C[C@H](O)[C@H]1OC1(C)C)C1=C2C[C@H](O)C3[C@@]4(C)CCC(=O)C(C)(C)C4CC[C@]3(C)[C@@]2(C)CC1 (some centres not stated),7.3µM*,u,15µM*,u,u,16µM*
CC(C)(C)Cc1c(-c2cccc(Br)c2)nc2ccc(Br)cn12,u,1%,u,-6%,9%,-19%
CCCCCNC(=O)C(C1CC1)n1c(=O)c(-c2ccccc2)nc2ccccc21 (configuration not stated),u,-29%,u,x,-2%,x
CCOC(=O)c1ccc(NC(=O)CC2COc3ccccc3O2)cc1 (configuration not stated),3%,-8%,1µM*,1%,-2%,1%
